# Assay results: ChEMBL document CHEMBL3988442, “University of Dundee, Small-Polar-MMV Screening Library” (2021)
# Screen size: about 48,000 compounds; about 13,000 (27%) showed an effect of 50% or more. This is one part of the list.
# Tested on: Wolbachia pipientis
# Assay: Anti-Wolbachia Cell-Based Screen
# Assay type: functional
# Design: scale not given: in the data most compounds retested in dose-response had high values
# Details: 5 µM
row,SMILES,Percent Effect [%]
1,NC(=O)c1ccc(-n2ccnc2-c2cccc(O)c2)cc1N1CCCC1,-15.85
2,CC(CC(=O)NCCNS(C)(=O)=O)C1CCCCC1 (stereo not drawn),132.7
3,Cc1nn(C)c(C)c1CN(C)c1nc(C2CCCC2)nc2c1cnn2C,74.08
4,COc1ncc(-c2ccc(C(N)=O)cc2)c(OC)n1,99.76
5,O=C(NCC(O)c1cccc(F)c1)C1CCN(C2CCCCC2)CC1 (stereo not drawn),-12.87
6,CN(C)CCNC(=O)c1ccc(S(=O)(=O)N[C@@H]2CCNC2)cc1,-7.63
7,O=C1CCC2(CCCN(C(=O)Cc3cccs3)C2)N1 (stereo not drawn),-20.18
8,Cn1cc(C(=O)CC2CCCN2C(=O)c2coc3ccccc23)cn1 (stereo not drawn),99.8
9,Cc1cnc(CN(Cc2ccccc2)CC(O)c2cccs2)cn1 (stereo not drawn),-0.3476
10,C[C@@H]1CN(CCOCc2ccccc2)CC[C@@]1(O)C1CCC1,-4.959
11,Cc1ccc(C(=O)N2CCN(C(=O)Nc3ccccn3)CC2)o1,12.27
12,O=C(O)C(F)(F)F.O=C(O)[C@]12CCCN(CC3CCOC3)C[C@H]1CN(c1ncccn1)C2 (stereo partly drawn),119
13,O=C(c1ccoc1)N1CC[C@@H]2[C@@H](CC1)OCCN2c1cccnc1,-2.409
14,CCC(C)(C)NC(=O)Cn1cc(C(N)=O)c(-c2ccccc2)n1,-8.057
15,Cn1cc(C(=O)CC2CCCN2C(=O)c2cccc3ncccc23)cn1 (stereo not drawn),103.8
16,Cc1oc(C(=O)O)cc1S(=O)(=O)Nc1cccc(-c2nccs2)c1,2.887
17,CN(Cc1ccc([S+](C)[O-])cc1)c1ccccn1 (stereo not drawn),-21.98

row,SMILES,Percent Effect [%]
1,Cc1cnc(N2CCc3c(CNc4ccnc(C)n4)cncc3C2)nc1.Cl,94.65
2,Cc1cc(CN(C)C(=O)CN2CC3(CCNCC3)OC2=O)n(C)n1,-5.459
3,Cc1cc(CN2CCN(CC(=O)NC3(C#N)CCCCC3)CC2)on1,3.175
4,Cn1cc(CN2C[C@@H]3COC[C@]3(C(=O)NCc3ccccn3)C2)cn1.O=C(O)C(F)(F)F.O=C(O)C(F)(F)F,-3.108
5,Cc1n[nH]c(C2CN(Cc3csc(C4CCCCC4)n3)CCO2)n1 (stereo not drawn),-9.689
6,CCOc1ccc(NC(=O)c2cnc(N3CCCC3)nc2C)cc1,17.2
7,Cc1cc(C)n(CC(C)NCc2nncn2C2CCCCC2)n1 (stereo not drawn),-18.85
8,CC(CC#N)N(C)Cc1ccccc1Cl (stereo not drawn),14.98
9,NC(=O)Cn1cc(NC(=O)NCCN2CCc3ccccc3C2)cn1,93.55
10,Cc1nc2ncnn2c(C)c1CCC(=O)Nc1cccn(C)c1=O,1.385
11,CNC(=O)C1CCN(C(=O)CCn2cccn2)CC1,-8.925
12,N#Cc1ccccc1CC1CCCS(=O)(=O)C1 (stereo not drawn),23.18
13,CCc1nc(C2CCCN2C(=O)c2ccc3c(c2)nnn3CC)no1 (stereo not drawn),-4.092
14,Cc1cc(F)ccc1S(=O)(=O)N1C[C@@H](C)[C@@](C)(O)C1,6.812
15,O=C(C1CCOC1)N1CCN(CC2CC2)c2ccccc21 (stereo not drawn),109.4
16,Cc1ccc(NC2CCN(C(=O)Cc3cccc(F)c3)CC2)nn1,5.367
